PubChem BioAssay AID588347 (National Center for Advancing Translational Sciences (NCATS), 2011)
The other results are listed elsewhere or left out. Inconclusive results are not listed. Activity calls are given as the source filed them. Calls come from the whole dose curve; as a rule, active = well fitted inhibition curve with a large enough effect; inconclusive = small, poorly fitted or top-dose-only effect, or another doubt; inactive = no such curve, though single readings can be large or run the other way.

These molecules were tested against Histone acetyltransferase KAT2A (Homo sapiens) (UniProt Q92830) (assay: qHTS Assay for Inhibitors of GCN5L2: Hit confirmation). Settings: GCN5L2 HAT, ThioGlo1 CoA fluorescence, 20 min.
Source text: Histone acetyltransferase (HAT) enzymes transfer a […] group from acetyl-coenzyme A to the epsilon-amino group of conserved lysine residues of N-terminal histone tails. Acetylation results in charge neutralization of this positively charged amino acid, decreasing interactions with the […] backbone and making the DNA more accessible for transcription. HATs have been recognized as an emerging drug target for treatment of cancer, diabetes, asthma, chronic obstructive pulmonary disease, cardiac disease, and viral infection. Protein identified with HAT activity include the […] like 2 (GCN5L2, a.ka. Histone acetyltransferase KAT2A) which acetylates histone H3 at Lys9, 14, 18, 13, and to lesser extent histones H4 and H2B. This activates transcription of the gene by modulating chromatin structure and installing the acetyllysine recognition mark for bromodomain-containing coactivator proteins. A quantitative high throughput screen was developed to identify small molecule inhibitors. The assay is based on the principle that it measures formation of reduced CoA with the pro-fluorescent maleimide derivative ThioGlo1 that becomes fluorescent upon reaction with the free thiol of CoA. A large number of artifacts are expected in this primary screen, compounded by the assay format (fluorescent artifacts) and by the high top concentration tested for each substance. […] Yasgar, et al. Compound Management for Quantitative High-Throughput Screening. […] Inglese, et al. Quantitative high-throughput screening: a titration-based approach that efficiently identifies biological activities in large chemical libraries. […]
To each well of a 1,536w plate, 3ul of GCN5L2 (final concentration 20nM, in 50mM HEPES, 0.1mM EDTA (pH 7.5), 0.01% Tween-20 buffer) are added using a Kalypsys dispenser. […] Plates are read immediately on the ViewLux (PerkinElmer) (Ex340nm/Em540nm) for a 0 min read, incubated for 20 min at room temperature, and read again on the ViewLux with the same settings. The initial read was carried out to identify compounds that are potentially fluorescent.

Chain of Histone acetyltransferase KAT2A (Homo sapiens) (Q92830 whole entry, looked up): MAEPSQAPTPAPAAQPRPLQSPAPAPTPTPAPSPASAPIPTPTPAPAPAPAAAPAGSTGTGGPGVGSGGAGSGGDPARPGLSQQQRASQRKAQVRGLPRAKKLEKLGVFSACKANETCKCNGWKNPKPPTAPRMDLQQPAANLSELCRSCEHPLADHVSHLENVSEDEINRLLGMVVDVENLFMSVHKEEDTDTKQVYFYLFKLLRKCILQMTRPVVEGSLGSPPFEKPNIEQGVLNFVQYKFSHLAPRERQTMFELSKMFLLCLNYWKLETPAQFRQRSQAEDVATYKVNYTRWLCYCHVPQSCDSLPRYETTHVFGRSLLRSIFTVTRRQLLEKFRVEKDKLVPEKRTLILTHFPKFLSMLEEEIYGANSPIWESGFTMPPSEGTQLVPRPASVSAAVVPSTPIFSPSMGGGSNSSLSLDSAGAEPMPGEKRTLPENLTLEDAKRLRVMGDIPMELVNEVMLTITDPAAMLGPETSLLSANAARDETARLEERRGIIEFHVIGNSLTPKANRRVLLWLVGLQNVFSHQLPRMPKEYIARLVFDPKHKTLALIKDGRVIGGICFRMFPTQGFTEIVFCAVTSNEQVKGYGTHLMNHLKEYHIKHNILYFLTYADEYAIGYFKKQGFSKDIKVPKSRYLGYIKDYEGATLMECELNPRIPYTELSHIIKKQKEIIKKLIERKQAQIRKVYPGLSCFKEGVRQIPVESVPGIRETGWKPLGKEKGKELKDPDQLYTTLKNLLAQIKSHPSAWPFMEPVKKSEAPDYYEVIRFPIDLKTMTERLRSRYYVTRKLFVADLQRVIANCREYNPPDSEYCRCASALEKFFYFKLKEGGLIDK

Potency, active:
CC1=C/C(=N\OS(=O)(=O)c2ccccc2)C=CC1=O 10.2 µM
FC(F)(F)C1CCCN(c2nsc3ccccc23)C1 (stereo not drawn) 2.89 µM
O=c1[nH]c2ccccc2n2c(-c3ccccc3)nnc12 6.46 µM
